TTR transcr act: activators of transthyretin transcription; SH-SY5Y TTR promoter Gaussia luciferase, luminescence; 100% = recombinant luciferase protein wells; activation, % at 16.7 µM; actives 1.3% (n = 92,000); AID 1117267;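 active = activation above the mean of all tested compounds plus 3 SD, cut at about 9.5% in these data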;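 also: cells exposed to compounds for one day before reading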
HuH7 TTR inh: HuH7 TTR transcription inhibition, counter-screen. shares compounds with TTR transcr act. HuH7 TTR promoter-Gaussia luciferase reporter, luminescence. inhibition, % at 16.7 µM. actives 4% (n = 1,100). AID 1117279;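 active = average inhibition above the solvent-only control wells' mean plus 3 SD, cut at about 15% in these data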;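 also: inhibitors lower well luminescence so higher value means more inhibition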
TTR act confirm: human TTR transcription activation, confirmation; SHSY5Y TTR promoter Gaussia luciferase, luminescence; 100% = purified Lucia enzyme wells, no cells; activation, % at 16.7 µM; 1,100 tested, under 10 active; shares compounds with TTR transcr act;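 active = mean activation above a set limit taken from the earlier primary screen, cut at about 11% in these data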
Numbers stand for hits; - = inactive. Many of the other results were omitted from the sample, so hits are more common in it than they were.

SMILES	TTR transcr act	others
CCCCCCCCN1C(=O)[C@H](CC(=O)NCCc2ccccc2OC)C[C@@]2(C(=O)OCC)CCCC=C12	-
O=C(NCCc1nc2ccccc2[nH]1)c1cccc(Br)c1	-
O=C(CSc1nnc2ccccn12)NCCc1ccc(Cl)cc1	-
O=S(=O)(N[C@@H]1CCCC[C@H]1N1CCOCC1)c1ccc(Cl)cc1	-
CCC[C@H]1[C@@H](NC(=O)NCC)CC[C@@]23CCCN2C(=O)CCC[C@@H]13	-
CN(C)C(=O)c1ccc(OCC(F)(F)F)nc1	13	HuH7 TTR inh=-;TTR act confirm=-
CCC1(CC)C(=O)Nc2ccccc21	-
COC(=O)c1ccc(Cn2ccc3ccc(-c4ccc5ccn(C(=O)c6ccc(C)cc6)c5c4)cc32)cc1	-
Cc1ccc(SCc2nc(N)nc(Nc3ccccc3C)n2)cc1C	-
O=C(Cc1cccs1)N1CCN(S(=O)(=O)c2ccccc2)CC1	-
Fc1ccc(F)c(Cn2ccc3ccc(-c4ccc5ccn(Cc6cc(F)ccc6F)c5c4)cc32)c1	-
CCCCCCC[C@H](N)[C@H](O)C(=O)N(C)[C@@H](CCS(C)=O)C(=O)N[C@@H](Cc1ccc(O)cc1)C(=O)O (stereo partly specified)	-
Cc1coc2c(C)c3oc(=O)c4c(c3cc12)CCCC4	12	HuH7 TTR inh=-;TTR act confirm=-
CCc1noc(C)c1C(=O)Nc1cc(S(=O)(=O)N2CCCCC2)ccc1N(C)C	11	HuH7 TTR inh=-;TTR act confirm=-
NC(=O)C1CCN(c2ncc(Br)cn2)CC1	-
O=C(NC1CCCCN(Cc2cccc(Cl)c2)C1=O)c1ccc(Cl)cc1Cl (stereo unspecified)	-
O=C(Nc1ccc(F)c(C(F)(F)F)c1)Nc1nnc(-c2ccncc2)s1	-
C=CCOC(=O)C(CO)NC(=O)CCCC(=O)O (stereo unspecified)	-
COC(=O)[C@]12CCCCC=C1N(Cc1ccc(OC)cc1)C(=O)[C@@H]2CC(=O)NCCCCc1ccccc1	-
CCOC(=O)c1sc(N)nc1-c1ccccc1	-
C#CCNC(=O)C[C@H]1C[C@@]2(C(=O)OC)C(=C[C@H](COCc3ccccc3)O[C@@H]2C)N(CCc2ccc(OC)c(OC)c2)C1=O	-
CCN(C(=S)Nc1ccc(C(C)=O)cc1)C1CCCCC1	32	HuH7 TTR inh=-;TTR act confirm=-
O=C(Nc1ccccc1Cl)OC1CC2CC1[C@H]1CCCCN1[C@H]2Cc1ccccc1 (stereo partly specified)	-
C=CC[C@H](CC(=O)NCCO)C(=O)NCCOC(=O)[C@@H](CC=C)CC(=O)OC(C)(C)C	13	HuH7 TTR inh=-;TTR act confirm=-
CCCCc1ccc2nc(NC(=O)c3cccs3)sc2c1	-
SMILES	TTR transcr act	others
O=C(Nc1ccc(F)cc1)c1ccccc1	-
CN1C(=O)[C@@](O)(c2cccn2C)c2cc(Cl)ccc21	-
CCn1cc(S(=O)(=O)N2CCCC2)cn1	14	HuH7 TTR inh=-;TTR act confirm=-
Cc1ccc(C(=O)Oc2coc(CSc3ncccn3)cc2=O)cc1[N+](=O)[O-]	-
CN(C)[C@H]1CCN(c2ccc3c(c2)OCCCN(C2CC2)S3(=O)=O)C1	-
CCn1nc(C)c(CN2CCCC(C(=O)c3cccc(OC(C)C)c3)C2)c1C (stereo unspecified)	-
CN1CCC(N[C@@H](Cc2ccccc2)C(=O)NCC(c2ccccc2)c2ccccc2)(C(=O)NC2CCCCC2)CC1	-
Cc1ccccc1CN1CCCCC(NC(=O)c2ccc(Br)cc2)C1=O (stereo unspecified)	-
CCOC(=O)C1CCN(C(=O)C(C)(C)NC(=O)Nc2ccc(C(F)(F)F)cc2Cl)CC1	-
COc1ccc(NC(=O)CCN2C(=O)NC3(CCCC3)C2=O)cc1Cl	-
Cc1cccc(OCCC(=O)Nc2nnc(C)s2)c1	17	HuH7 TTR inh=-;TTR act confirm=-
C=CCn1c(Sc2nc(C)cs2)nc2c1c(=O)[nH]c(=O)n2C	-
CCOC(=O)c1sc(NC(=O)c2ccc(S(=O)(=O)N3CCOCC3)cc2)nc1-c1ccccc1	-
CC(=O)c1ccc([C@H](O)[C@H](C)C(=O)N(C)c2ccccc2)cc1	-
O=C(NC(=S)Nc1ccc2ncccc2c1)c1ccccc1	-
FC(F)(F)c1cc(CNC2CCC23CCC(c2ccccc2)CC3)ccc1Cl (stereo unspecified)	-
CCCCCCC/C=C(\C)[C@@H](O)[C@@H](C)C(=O)N1CCC[C@@H]1C(=O)O	-
COCCn1cnc2c1c(=O)n(CC(=O)Nc1cc(C)on1)c(=O)n2Cc1ccccc1	16	HuH7 TTR inh=-;TTR act confirm=-
COc1ccc(C2Nc3ccccc3C(=O)N2Cc2ccc(C)o2)cc1COc1c(C)cccc1C (stereo unspecified)	-
Cc1ccccc1NC(=O)c1ccccn1	-
CCCCNC(=O)C[C@@H]1C(=O)N(CCc2ccc(Cl)cc2)C2=CCCCC[C@]21C(=O)OC	-
CC(C)(C)C(=O)NNC(=O)c1cc(C(C)(C)C)nn1Cc1ccccc1	-
COC(=O)[C@]12CCCCC=C1N(Cc1ccc(OC)cc1)C(=O)[C@@H]2CC(=O)N1CCN(C(=O)C2CC2)CC1	-
CC(C)Cn1cnc2c1c(=O)n(CC(=O)N(C)C)c(=O)n2Cc1ccccc1	-
COC(=O)c1ccc(CN2CC3CC(c4ccccc4)N4CCCC34C2=O)cc1 (stereo unspecified)	-
SMILES	TTR transcr act	others
O=[N+]([O-])c1cccc(NC(=S)N2CCOCC2)c1	-
Clc1cc(Cl)cc(CNC2CCC23CCCCC3)c1 (stereo unspecified)	-
CC(C)(O)C(O)COc1c2ccoc2cc2oc(=O)ccc12 (stereo unspecified)	-
COc1ccccc1NC(=O)O[C@@H]1CC[C@@]23CCCN2C(=O)CCC[C@H]3C1	-
C[C@H](CO)N1C[C@H](C)[C@H](CN(C)Cc2ccc(Oc3ccccc3)cc2)Oc2cc(Br)ccc2S1(=O)=O	13.3	HuH7 TTR inh=-;TTR act confirm=-
Cc1ccccc1NCC(=O)N/N=C/c1ccc[nH]1	16	HuH7 TTR inh=-;TTR act confirm=-
CC(C)c1ccccc1NC(=O)CCCC(=O)O	-
CCc1noc(C)c1C(=O)N1CCN(S(=O)(=O)c2ccc(Br)cc2)CC1	-
O=C(Nc1c(F)cc(F)cc1Br)c1cc(S(=O)(=O)N2CCN(c3ccccn3)CC2)ccc1F	10.6	HuH7 TTR inh=-;TTR act confirm=-
Cc1cc(C)cc([C@H]2C[C@]34CN(C(=O)OC(C)(C)C)S(=O)(=O)[C@H]3C[C@H]2O4)c1	-
CCOCCCNC(=O)Cn1cnc2c(cnn2-c2ccc(F)cc2)c1=O	-
Cc1cccc(NC(=O)CCCCCN2C(=O)[C@@H]3Cc4ccccc4CN3C2=O)c1	14	HuH7 TTR inh=-;TTR act confirm=-
CC(COc1ccc(C#N)cc1)CN1CCC(C(O)(c2ccccc2)c2ccccc2)CC1 (stereo unspecified)	-
O=C(Nc1ccc2ccccc2c1)C1CC2CCC1C2 (stereo unspecified)	-
Cc1nn(C)cc1NC(=O)C[C@H]1CC[C@H]2[C@@H](COc3ccc(NC(=O)Nc4ccccc4)cc3C(=O)N2C)O1	-

High-throughput results as filed in PubChem.
